This is an account of results in PubChem BioAssay AID540352 (National Center for Advancing Translational Sciences (NCATS), 2011).

Records with an inconclusive call do not appear. Calls of active or inactive are those of the source. The call rests on the fitted dose curve; in most records, active means well fitted inhibition curve with a large enough effect; inconclusive means small, poorly fitted or top-dose-only effect; inactive means no such curve, though single readings can be large or run the other way.

This test in a line: qHTS for Inhibitos of Bacillus subtilis Sfp phosphopantetheinyl transferase (PPTase): Chemistry Optimization Followup in B. Subtilis 168. To be noted: B. subtilis 168 growth, BacTiter-Glo luminescence, 5 h; series mostly up to 114 µM; activity change, negative = inhibition: at the top concentration. The text has this:
Phosphopantetheinyl transfer is a process essential to cellular viability and maintenance. Cell-permeable and stable compounds acting as PPTase inhibitors are anticipated to be antimicrobial agents in organisms with complimenting genotypes. […] This experiment evaluated a series of test compounds for antimicrobial activity with B. subtilis 168 (genotype: acpS+ and sfp-), a strain that contains a frameshift mutation in the sfp locus and thus requires a functional AcpS gene product for viability. [Mootz HD, 2001] This strain is expected to be sensitized to cell-permeable AcpS inhibitors, and insensitive to Sfp inhibitors. NIH Chemical Genomics Center [NCGC] NIH Molecular Libraries Probe Centers Network [MLPCN] MLPCN Grant: MH083266-01 Assay Submitter (PI): Michael Burkart, University of California, San Diego
Innoculum preparation. Bacillus subtilis 168 is maintained on lysogeny broth (LB) solidified by the addition of 1.5% w/v agar. Single colonies were used to LB medium (2 mL) and shaken overnight at 30 masculineC. In the morning, this culture (100 ul) was used to seed a fresh LB medium (10 mL) and was shaken at 30 masculineC until the culture OD600 reached 0.5. This culture was diluted 1:100 in fresh LB medium to provide the inoculum below. Bacterial susceptibility. LB medium (2 uL) is dispensed into wells of a sterile white 1536-well plate. Test compounds (23 nL) prepared as serial dilutions in DMSO are added to the plate by pintool transfer. Innoculum (2 uL) is added, the plates are covered with a vented Kalypsys assay lid and incubated at 30 masculineC. After 5 h, Bac-Titer Glo (4 uL; Promega Corp, Madison, WI) is added to the plates. They are incubated 10 minutes at room temperature and then the luminescence detected in a ViewLux multimodal plate reader.
Consider `Cc1cc(C)nc(Nc2nnc(N3CCN(c4cccc(C(F)(F)F)c4)CC3)s2)c1`, for which the “activity change, negative = inhibition” value is -13.3% (inactive).

On to `Cc1cc(C)nc(/N=C(\NC#N)N2CCN(c3cccc(C(F)(F)F)c3)CC2)c1`, for which the Potency is 46.9 µM (active).

As for `FC(F)(F)c1cccc(N2CCN(C(=S)Nc3cc(C(F)(F)F)ccn3)CC2)c1`, the Potency was 13.2 µM (active).

For `COc1cccc(NC(=S)N2CCN(c3ccccc3C(F)(F)F)CC2)n1`, the Potency is 26.4 µM (active).

Regarding `COc1cccc(NC(=S)N2CCN(c3cc(C(F)(F)F)cc(C(F)(F)F)c3)CC2)n1`, the “activity change, negative = inhibition” value was -7.94% (inactive).

Take `Cc1ccnc(NC(=S)N2CCN(c3cc(F)cc(Cl)c3)CC2)c1`: the Potency was 5.91 µM (active).

On to `S=C(Nc1cc(Cl)ccn1)N1CCN(c2ccc3ccccc3n2)CC1`, for which the Potency was 33.2 µM (active).

In the case of `Cc1ccnc(NC(=S)N2CCN(c3ccc(Br)cc3)CC2)c1`, the Potency is 23.5 µM (active).

`Cc1cc(C)nc(NC(=S)N2CCN(Cc3cccc4ccccc34)CC2)c1`: the Potency is 37.3 µM (active).

Consider `Cc1cc(C)nc(NC(=S)N2CCN(c3ncccc3C#N)CC2)c1`, for which the “activity change, negative = inhibition” value was -10.9% (inactive).

Consider `Cc1ccnc(NC(=S)N2CC3CN(c4cccc(C(F)(F)F)c4)CC3C2)c1` (stereo not given), for which the Potency was 11.8 µM (active).

As for `Cc1ccnc(NC(=S)Nc2cccc(C(F)(F)F)c2)c1`, the Potency is 16.7 µM (active).

Take `COC(=O)c1ccnc(NC(=S)N2CCN(c3cccc(C(F)(F)F)c3)CC2)c1`: the Potency was 41.8 µM (active).

Take `Cc1cc(C)nc(NC(=S)N2CCN(c3ccc(Cl)c(Cl)c3Cl)CC2)c1`: the Potency is 9.37 µM (active).

On to `Cc1cc(C)nc(NC(=S)N2CCN(Cc3c(F)cccc3Cl)CC2)c1`, for which the “activity change, negative = inhibition” value is -23.3% (inactive).

As to `Cc1cc(C)nc(NC(=S)N2CCN(c3nsc4ccccc34)CC2)c1`, the Potency is 52.7 µM (active).

`FC(F)(F)c1cc(N2CCN(C(=S)Nc3cc(Cl)ccn3)CC2)cc(C(F)(F)F)c1`: the Potency is 37.3 µM (active).

As to `Cc1cc(C)nc(NC(=S)N2CCN(c3ccc(Cl)cc3F)CC2)c1`, the Potency was 23.5 µM (active).

Regarding `Cc1cccc(NC(=S)N2CCN(c3cccc(C(F)(F)F)c3)CC2)c1`, the “activity change, negative = inhibition” value is -17.9% (inactive).

Take `Cc1ccnc(NC(=S)N2CCN(c3ccc(N)cc3)CC2)c1`: the “activity change, negative = inhibition” value was -18.5% (inactive).

As to `COc1cccc(NC(=S)N2CCN(c3ccc(Cl)c(Cl)c3)CC2)n1`, the “activity change, negative = inhibition” value is -26.2% (inactive).

Take `S=C(Nc1cc(Cl)ccn1)N1CCN(c2ccc(Cl)cc2Cl)CC1`: the Potency is 9.37 µM (active).

Regarding `FC(F)(F)c1cccc(N2CCN(C(=S)Nc3nccc4ccccc34)CC2)c1`, the Potency was 2.35 µM (active).

As to `Cc1cc(C)nc(NC(=S)N2CCN(c3ccc4nncn4c3)CC2)c1`, the “activity change, negative = inhibition” value was -15.5% (inactive).

Turning to `Cc1ccnc(NC(=S)N2CCN(c3cccc(N(C)C)c3)CC2)c1`, the Potency was 59.1 µM (active).

In the case of `Cc1cncc(NC(=S)N2CCN(c3cccc(C(F)(F)F)c3)CC2)c1`, the “activity change, negative = inhibition” value was -23.5% (inactive).

In the case of `COc1ccnc(NC(=S)N2CCN(c3ncc(C(F)(F)F)cc3Cl)CC2)c1`, the Potency is 14.8 µM (active).

For `Cc1ccnc(NC(=S)N2CCCN(c3cccc(C(F)(F)F)c3)CC2)c1`, the Potency is 16.7 µM (active).

`Cc1ccnc(NC(=S)NCCN(C)c2cccc(C(F)(F)F)c2)c1`: the “activity change, negative = inhibition” value is -19.2% (inactive).

With `Cc1cc(C)nc(NC(=S)N2CCN(c3ccc4cn(C)nc4c3)CC2)c1`, the “activity change, negative = inhibition” value is -14.6% (inactive).

`FC(F)(F)c1cnc(N2CCN(C(=S)Nc3cc(Cl)ccn3)CC2)c(Cl)c1`: the Potency was 14.8 µM (active).

Turning to `OCc1ccnc(NC(=S)N2CCN(c3cccc(C(F)(F)F)c3)CC2)c1`, the Potency was 46.9 µM (active).

For the compound `Cc1ccnc(NC(=S)N[C@H]2CCN(c3cccc(C(F)(F)F)c3)C2)c1`, the Potency was 52.7 µM (active).

Consider `Cc1ccnc(NC(=S)N2CCc3ccccc3C2)c1`, for which the Potency was 59.1 µM (active).

For the compound `Cc1ccc(N2CCN(C(=S)Nc3cc(C)ccn3)CC2)cc1`, the Potency is 59.1 µM (active).

Take `Cc1cc(C)nc(NC(=S)N2CCN(c3cc(Cl)c(Cl)cc3Cl)CC2)c1`: the Potency was 21 µM (active).

On to `Cc1cc(C)nc(NC(=S)N2CCN(c3cc(F)cc(F)c3)CC2)c1`, for which the Potency was 37.3 µM (active).

As for `Cc1ccnc(NC(=S)N2CCN(c3cccc(C(F)(F)F)c3)C2)c1`, the “activity change, negative = inhibition” value was -10.5% (inactive).

Regarding `Cc1cc(C)nc(NC(=S)N2CCN(c3ccc(Cl)nn3)CC2)c1`, the “activity change, negative = inhibition” value was -33.3% (inactive).

`Cc1ccnc(NC(=S)N2CCN(c3ccc(Cl)c(Cl)c3)CC2)c1`: the Potency is 11.8 µM (active).
